Laboratory results taken from the supplement of paper PMC5641865, “A screen for kinase inhibitors identifies antimicrobial imidazopyridine aminofurazans as specific inhibitors of the Listeria monocytogenes PASTA kinase PrkA” (The Journal of Biological Chemistry, 2017).
± gives the standard deviation of the averaged measurements.

System: Listeria monocytogenes 10403S
Assay: growth inhibition relative to ceftriaxone-alone control; higher = stronger potentiation of ceftriaxone growth inhibition
Conditions: 10 µM; ceftriaxone 1 ug/ml; 12 h
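Further: End-point A600 read in BHI broth at 37 °C with 2% DMSO, inhibition computed as (1 − OD with compound plus ceftriaxone ÷ OD with ceftriaxone only) × 100.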

NC(=O)Nc1sc(-c2ccc(F)cc2)cc1C(N)=O
growth inhibition: 40.9 ± 15%

COc1cccc(Nc2nccc(-c3cnn4ncccc34)n2)c1
growth inhibition: -2.59 ± 1.4%

O=C(Nc1n[nH]c2nnc(-c3cccnc3)cc12)C1CC1
growth inhibition: -0.393 ± 1.3%

COc1ccc(COc2cc3oc(=O)c4cc(C(C)O)ccc4c3cc2OC)cc1 (stereo unspecified) [Palomid 529]
growth inhibition: 18 ± 10%

CC1=C(C(=O)Nc2ccc3[nH]nc(C)c3c2)C(c2ccc(C(F)(F)F)cc2)CC(=O)N1 (stereo unspecified)
growth inhibition: -1.71 ± 13%

NCC(=O)Nc1ccc(-n2nc(C(F)(F)F)cc2-c2ccc3c(ccc4ccccc43)c2)cc1
growth inhibition: 85.45 ± 0.52%

CC1=C(C(=O)Nc2ccc3[nH]ncc3c2)C(c2ccc3ccccc3c2)CC(=O)N1 (stereo unspecified)
growth inhibition: 11.5 ± 2.3%

NC(=O)c1ccc2c(-c3ccnc(NCCCO)n3)c(-c3ccc(F)cc3)nn2c1
growth inhibition: -7.27 ± 16%

Nc1nccc(C#Cc2cncnc2Nc2ccc(OCc3cccc(F)c3)c(Cl)c2)n1
growth inhibition: 8.9975 ± 0.0066%

CCn1cc(-c2ccnc3[nH]ccc23)c(-c2cccc(NC(=O)Nc3ccc(OCc4ccccc4)cc3)c2)n1
growth inhibition: -0.807 ± 2.3%

CCS(=O)(=O)Nc1ccc2c(c1)/C(=C(/Nc1ccc(CN3CCCCC3)cc1)c1ccccc1)C(=O)N2 [Hesperadin]
growth inhibition: 19.3 ± 11%

CC(C)c1ccc(-c2cc(-c3c[nH]nc3-c3ccccn3)ccn2)cc1
growth inhibition: -6.81 ± 3%

Cc1nc(N)sc1-c1ccnc(Nc2ccc(N3CCOCC3)cc2)n1
growth inhibition: -5.25 ± 7.3%

C/C(Nc1ccc(S(N)(=O)=O)cc1)=C1/C(=O)Nc2ccccc21
growth inhibition: -3.55 ± 0.8%

NS(=O)(=O)c1ccc(-c2cc3ccncc3cc2OCc2ccccc2)cc1
growth inhibition: -3.99 ± 6.9%

O=C(Nc1ccc(OC(F)(F)F)cc1)c1sccc1NCc1ccnc2ccccc12
growth inhibition: 35.9 ± 3.9%

Cc1ccc(NC(=O)c2ccnc(N3CCCC3)c2)cc1-c1ccc(C(=O)NCC2CC2)cc1
growth inhibition: -0.943 ± 1.3%

OCCn1cc(-c2ccc3c(c2)CC/C3=N\O)c(-c2ccncc2)n1
growth inhibition: 83 ± 8.8%

COc1cc2ncnc(Nc3ccc(C)c(O)c3)c2cc1OC
growth inhibition: -12.9 ± 9.4%

CCOc1nccc2c1nc(-c1nonc1N)n2CC
growth inhibition: 13.6 ± 0.53%

Cc1ccc(NC(=O)c2ccc(CN3CCN(C)CC3)cc2)cc1Nc1nccc(-c2cccnc2)n1 [Imatinib (Gleevec)]
growth inhibition: 16.3 ± 4.7%

COc1cc2ncn(-c3cc(OCc4ccccc4C(F)(F)F)c(C(=O)N(C)C)s3)c2cc1OC
growth inhibition: -5.41 ± 4.1%

CC[C@H](Nc1ncnc2[nH]cnc12)c1nc2cccc(F)c2c(=O)n1-c1ccccc1
growth inhibition: 21.7 ± 23%

COc1ccc(-c2ccc3ncc4c(c3c2)n(-c2ccc(N3CCNCC3)c(C(F)(F)F)c2)c(=O)n4C)cn1
growth inhibition: 28.5 ± 9.7%

COc1cc2ncn(-c3cc(OCCc4ccccc4)c(C(N)=O)s3)c2cc1OC
growth inhibition: -4.76 ± 1.4%

N#Cc1ccc(Oc2nccc(-c3c(-c4ccc(F)cc4)ncn3C3CCNCC3)n2)cc1
growth inhibition: -15.2 ± 18%

CS(=O)(=O)CCNCc1cc(-c2cc3c(Nc4ccc(OCc5cccc(F)c5)c(Cl)c4)ncnc3s2)cs1
growth inhibition: -10.8 ± 13%

CS(=O)(=O)CCN(CC#N)Cc1ccc(-c2ccc3ncnc(Nc4ccc(OCc5cccc(F)c5)c(Cl)c4)c3c2)o1
growth inhibition: 1.01 ± 5.1%

CC(C)c1ccc(Nc2nccc(-c3cnn4ncccc34)n2)cc1
growth inhibition: -0.923 ± 0.22%

CCc1ccc(Oc2nccc(-c3c(-c4ccc(F)cc4)ncn3C3CCNCC3)n2)cc1
growth inhibition: 1.75 ± 23%

CC(=O)Nc1cccc(-n2c(=O)n(C3CC3)c(=O)c3c(Nc4ccc(I)cc4F)n(C)c(=O)c(C)c32)c1
growth inhibition: 31.3 ± 12%

O=C1Nc2ccc(I)cc2C1=Cc1cc(Br)c(O)c(Br)c1
growth inhibition: 36.9 ± 6%

Fc1ccc(-c2nc3n(c2-c2ccncc2)CCS3)cc1
growth inhibition: -8.85 ± 15%

CS(=O)(=O)Nc1cccc(-c2ccc3c(NC(=O)C4CC4)n[nH]c3c2)c1
growth inhibition: -6.98 ± 15%

NS(=O)(=O)c1ccc(Nc2ncc(-c3ccccc3)o2)cc1
growth inhibition: 6.88 ± 6.9%

Cc1ccc2c(-c3ccnc(Nc4ccc5c(c4)OCCO5)n3)c(-c3ccc(C(F)(F)F)cc3)nn2n1
growth inhibition: -1.85 ± 0.84%

COc1ccc(-c2nn3ncccc3c2-c2ccnc(Nc3ccc(Cl)c(C(F)(F)F)c3)n2)cc1
growth inhibition: -8.69 ± 0.94%

COc1ccc2ncnc(Nc3ccc(OCc4ccccc4)cc3)c2c1
growth inhibition: 1.99 ± 13%

COc1ccc2c(-c3ccnc(Nc4cccc(OC(F)(F)F)c4)n3)cnn2n1
growth inhibition: -7.53 ± 17%

O=C(O[C@H]1CN[C@H](C#Cc2cc3ncnc(Nc4ccc(Cc5ccccc5)cc4)c3s2)C1)N1CCOCC1
growth inhibition: -6.43 ± 10%

CN(C)CCCn1c(-c2nonc2N)nc2cnccc21
growth inhibition: -5.31 ± 2.5%

CN(C)Cc1cccc(N/C(=C2\C(=O)Nc3cc(C(N)=O)ccc32)c2ccccc2)c1
growth inhibition: 8.63 ± 3.3%

CNC(=O)c1cccc(-c2ccc3c(N4CCOC[C@@H]4C)nc(N4CCOC[C@@H]4C)nc3n2)c1
growth inhibition: 1.51 ± 0.18%

CN1CCN(c2ccc3nc(-c4c(N)c5c(F)cccc5[nH]c4=O)[nH]c3c2)CC1 [Dovitinib (TKI-258)]
growth inhibition: 1.47 ± 0.1%

C[C@@H](Oc1cc(-n2cnc3ccc(OCC4CCN(C)CC4)cc32)sc1C(N)=O)c1ccccc1Cl
growth inhibition: -2.37 ± 3%

C[C@@H](Oc1cc(-c2cnn(C3CCNCC3)c2)cnc1N)c1c(Cl)ccc(F)c1Cl
growth inhibition: 94.9 ± 5.1%

CNC(=O)c1nn(C)c2c1C(C)(C)Cc1cnc(Nc3ccc(N4CCN(C)CC4)cc3)nc1-2
growth inhibition: 20.7 ± 8.5%

CCn1c(-c2nonc2N)nc2cncc(C(=O)NCCNC)c21
growth inhibition: -6.44 ± 0.39%

CN1CCC(C(=O)Nc2n[nH]c3nnc(-c4ccccc4)cc23)CC1
growth inhibition: 17.5 ± 11%

CN(C)c1ccc2c(c1)/C(=C/Nc1ccc(S(N)(=O)=O)cc1)C(=O)N2
growth inhibition: 1.99 ± 14%

C[C@@H](Oc1cc(-n2cnc3ccc(OC[C@@H](O)CO)cc32)sc1C(N)=O)c1ccccc1Cl
growth inhibition: -3.67 ± 1.5%

COCCOc1ccc2c(c1)ncn2-c1ccc2cccc(N3CCC(N)CC3)c2n1
growth inhibition: 7.08 ± 14%

COc1ccc(-c2cc(-c3c[nH]nc3-c3ccccn3)ccn2)cc1
growth inhibition: 3.1 ± 4.7%

CNC(=O)CN1CCC(Oc2cc3c(Nc4cccc(Cl)c4F)ncnc3cc2OC)CC1
growth inhibition: 0.347 ± 1.9%

NC(=O)c1cc(-c2ccncc2)cc(-c2ccccc2)c1N
growth inhibition: 2.14 ± 8.1%

CCn1c(-c2nonc2N)nc2c(C#CC(C)(C)O)nc(OCCNC)cc21
growth inhibition: 41.3 ± 18%

COc1cc(Nc2c(C#N)cnc3cc(OCCCN4CCN(C)CC4)c(OC)cc23)c(Cl)cc1Cl [Bosutinib (SKI-606)]
growth inhibition: 72.2 ± 1.1%

CN(C[C@@H]1COCCO1)S(=O)(=O)Nc1ccc2ccc3ncc(-c4cnn(C)c4)cc3c(=O)c2c1
growth inhibition: -22.01 ± 0.12%

Fc1ccc(-c2ncn(C3CCNCC3)c2-c2ccnc(Oc3ccc4c(c3)OCO4)n2)cc1
growth inhibition: -3.86 ± 1.5%

COc1ccc2c(Oc3ccc(NC(=O)c4c(C)n(CC(C)(C)O)n(-c5ccccc5)c4=O)nc3)ccnc2c1
growth inhibition: 28.9 ± 13%

COc1cc2nccc(Oc3ccc(NC(=O)NC4CC4)c(Cl)c3)c2cc1C(N)=O [E7080 (Lenvatinib)]
growth inhibition: 5.83 ± 14%

CC(=O)Nc1nc(C)c(-c2ccc(Cl)c(S(=O)(=O)NCCO)c2)s1
growth inhibition: 29.5 ± 2%

Clc1ccc(CNc2nccc(-c3cnn4ncccc34)n2)cc1
growth inhibition: -1.66 ± 1.6%

COc1cc2ncn(-c3cc(O[C@H](C)c4ccccc4Cl)c(C(N)=O)s3)c2cc1OC
growth inhibition: -3.78 ± 5.6%

CCN1CCC(CC(=O)Nc2n[nH]c3nnc(-c4cccc(F)c4F)cc23)CC1
growth inhibition: 7 ± 6.8%

Cn1cnc(N)c2ncnc1-2 [3-Methyladenine]
growth inhibition: 4.53 ± 5.3%

Nc1nc(-c2ccc(F)cc2)c(-c2ccc3ncccc3n2)s1
growth inhibition: -1.57 ± 2.7%

N#Cc1cccc(Nc2ncc(-c3ccccc3)o2)c1
growth inhibition: -4.01 ± 1.7%

C[C@@H](Oc1cc(-n2cnc3ccc(OC4CCN(C)CC4)cc32)sc1C(N)=O)c1ccccc1Cl
growth inhibition: 0.604 ± 2.5%

CNC(=O)c1cc(Oc2ccc(NC(=O)Nc3ccc(Cl)c(C(F)(F)F)c3)c(F)c2)ccn1 [Regorafenib (BAY 73-4506)]
growth inhibition: 85.5 ± 3.7%

OCc1ccc(-c2nc(-c3ccc4c(c3)OCO4)c(-c3ccccn3)[nH]2)cc1
growth inhibition: 7.68 ± 2.9%

CCn1c(-c2nonc2N)nc2ccncc21
growth inhibition: -0.136 ± 1.1%

O=C(NCc1ccccc1)c1csc(Nc2ccncn2)n1 [Thiazovivin]
growth inhibition: 5.95 ± 11%

CCn1cc(-c2ccnc3[nH]c(-c4cccc(CN(C)C)c4)cc23)c(-c2ccc(NC(=O)N(C)C)cc2)n1
growth inhibition: 26.7 ± 18%

Cc1nnc(-c2ccc(C)c(-c3ccc(C(=O)Nc4cccc(C#N)c4)cc3)c2)o1
growth inhibition: 6.6 ± 12%

COc1ccc(COc2ccc(Cc3cnc(N)nc3N)cc2OC)cc1
growth inhibition: 63.8 ± 9.7%
